Laboratory results published in PubChem BioAssay.
Records with an inconclusive call do not appear. The source made the active and inactive calls. Unless noted, the limit is not given here; nearly all actives have AC50 up to about 26 µM.

Key:
[1] = viability loss in pontine glioma line – cell-based, SU-DIPG-XVII, MIPE5.0, CellTiter-Glo, qHTS, dose response (AID 1347060); conditions: CellTiter-Glo ATP luminescence;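 as to AC50: cells exposed to compound for 48 hours before viability readout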
[2] = viability loss in pontine glioma line – cell-based, SU-DIPG-XIII, MIPE5.0, CellTiter-Glo, qHTS, dose response (AID 1347064; cut-off not given, nearly all actives have AC50 up to about 23 µM;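 as to AC50: cells exposed to compound for 48 hours before the viability read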); conditions: CellTiter-Glo ATP luminescence
[3] = viability loss in pontine glioma line – cell-based, SU-DIPG-XXV, MIPE5.0, CellTiter-Glo, qHTS, dose response (AID 1347065); conditions: CellTiter-Glo ATP luminescence;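 also: cells exposed to compound for 48 hours before ATP readout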
[4] = JHH-DIPG-1 glioma cell viability, MIPE5.0 library, CellTiter-Glo luminescence, qHTS (AID 1347067); conditions: JHH-DIPG-1 glioma viability, CellTiter-Glo ATP luminescence;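 also: cells exposed to compound for 48 hours before readout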
[5] = growth inhibition of DIPG cells – cell-based, MIPE5.0 library, qHTS (AID 1347068; cut-off not given, nearly all actives have IC50 up to about 30 µM;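 as to IC50: cells exposed to compound for 48 hours before viability readout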); conditions: SU-DIPG-XXV viability

Cc1cc(OCCCc2c3n(c4c(-c5c(C)nn(C)c5C)c(Cl)ccc24)[C@H](C)CN(c2cn(C)c4ccc(C(=O)O)cc24)C3=O)cc(C)c1Cl
active: AC50 [1] 0.833 µM | AC50 [2] 5.25 µM | AC50 [3] 0.468 µM | AC50 [4] 9.34 µM | IC50 [5] 3.72 µM

O=C(/C=C/c1ccc2ccc(C(F)(F)F)cc2n1)c1ccncc1
active: AC50 [1] 4.17 µM | AC50 [2] 1.48 µM | AC50 [3] 2.95 µM | AC50 [4] 2.35 µM | IC50 [5] 7.42 µM

N#Cc1ccc(N(Cc2ccc(Br)cc2)n2cnnc2)cc1
inactive: outcome [1] | outcome [2] | outcome [3] | outcome [4] | outcome [5]

C=CC(=O)Nc1cccc(Oc2nc(Nc3ccc(N4CCN(C)CC4)c(F)c3)nc3[nH]ccc23)c1
active: AC50 [1] 2.63 µM | AC50 [2] 5.25 µM | AC50 [3] 1.86 µM | AC50 [4] 9.34 µM | IC50 [5] 0.833 µM

C=C1C(=O)O[C@H]2C[C@H](C)C(/C=C/C(C)=O)=CC[C@H]12
active: AC50 [1] 4.17 µM | AC50 [2] 2.63 µM | AC50 [3] 4.68 µM | AC50 [4] 3.32 µM | IC50 [5] 7.42 µM

C[C@H](Nc1nc(N[C@H](C)C(F)(F)F)nc(-c2cccc(Cl)n2)n1)C(F)(F)F
inactive: outcome [1] | outcome [2] | outcome [3] | outcome [4] | outcome [5]

O=C(Nc1cc(Oc2cc(F)c(NC(=O)C3(C(=O)Nc4ccc(F)cc4)CC3)cc2F)ccn1)C1CC1
active: AC50 [1] 14.8 µM | AC50 [2] 13.2 µM | AC50 [3] 9.34 µM | AC50 [4] 13.2 µM | IC50 [5] 18.6 µM

COC(=O)N(CC(=O)O)Cc1cccc(OCc2nc(-c3ccc(Cl)cc3)oc2C)c1
inactive: outcome [1] | outcome [2] | outcome [3] | outcome [4] | outcome [5]

COc1cc(F)ccc1-c1ncnc(Nc2cccc(CS(C)(=N)=O)c2)n1 (stereo not given)
active: AC50 [1] 1.48 µM | AC50 [2] 1.48 µM | AC50 [3] 1.66 µM | AC50 [4] 1.86 µM | IC50 [5] 1.86 µM

O=C(O)CCCCN(CCc1ccccc1OCc1ccc(CCc2ccccc2)cc1)Cc1ccc(C(=O)O)cc1
inactive: outcome [1] | outcome [2] | outcome [3] | outcome [4] | outcome [5]

COc1cc2c3c(n(CCCNCCO)c(=O)c2cc1OC)-c1cc2c(cc1C3=O)OCO2
active: AC50 [1] 0.105 µM | AC50 [2] 2.95 µM | AC50 [3] 4.68 µM | AC50 [4] 2.63 µM | IC50 [5] 9.34 µM

COC(=O)N1CC2(CC2)C[C@H](C(=O)NO)[C@H]1C(=O)N1CCN(c2ccccc2)CC1
inactive: outcome [1] | outcome [2] | outcome [3] | outcome [4] | outcome [5]

COc1cc(OC)c(/C=C/S(=O)(=O)Cc2ccc(OC)c(OP(=O)(O)O)c2)c(OC)c1
active: AC50 [1] 0.0417 µM | AC50 [2] 0.0417 µM | AC50 [3] 0.0742 µM | AC50 [4] 0.059 µM | IC50 [5] 0.0742 µM

CS(=O)(=O)N1CCC(NC(=O)c2[nH]ncc2NC(=O)c2c(Cl)cccc2Cl)CC1
active: AC50 [1] 3.32 µM | AC50 [2] 4.17 µM | AC50 [3] 4.17 µM | AC50 [4] 4.17 µM | IC50 [5] 4.68 µM

O=C(COCC(=O)N1CCN(C(c2ccccc2)c2ccccc2)CC1)Nc1ccc(Cl)cc1C(=O)O
inactive: outcome [1] | outcome [2] | outcome [3] | outcome [4] | outcome [5]

CC[C@]12C=CCN3CC[C@@]4(c5cc([C@@]6(C(=O)OC)CC7C[C@@H](C(C)(F)F)CN(Cc8c6[nH]c6ccccc86)C7)c(OC)cc5N(C)[C@H]4[C@@](O)(C(=O)OC)[C@@H]1OC(C)=O)[C@@H]32 (stereo not given in full)
active: AC50 [1] 0.148 µM | AC50 [2] 1.05 µM | AC50 [3] 0.132 µM | AC50 [4] 0.235 µM | IC50 [5] 0.742 µM

CC(C)(C)C(=O)N1N=CC[C@H]1c1ccccc1
inactive: outcome [1] | outcome [2] | outcome [3] | outcome [4] | outcome [5]

Cc1ccccc1-n1nc(-c2c(-c3ccc(F)cc3)nn3c2NC[C@@H](CO)C3)ccc1=O
inactive: outcome [1] | outcome [2] | outcome [3] | outcome [4] | outcome [5]

CNS(=O)(=O)c1ccc2c(c1)/C(=C/c1[nH]c3c(c1CCCN1CCN(C)CC1)CCCC3)C(=O)N2
active: AC50 [1] 7.42 µM | AC50 [2] 8.33 µM | AC50 [3] 7.42 µM | AC50 [4] 10.5 µM
inactive: outcome [5]

CCNC(=O)C#Cc1ccc2c(C(=Nc3ccc(CN(C)C)cc3)c3ccccc3)c(O)[nH]c2c1
active: AC50 [1] 0.162 µM | AC50 [2] 0.574 µM | AC50 [3] 0.0723 µM | AC50 [4] 0.288 µM | IC50 [5] 0.811 µM

CC(=O)c1ccc2c(c1)c1cc(C(C)=O)ccc1n2CCNC(C)C
active: AC50 [1] 2.95 µM | AC50 [2] 4.68 µM | AC50 [3] 3.32 µM | AC50 [4] 2.63 µM | IC50 [5] 5.9 µM

CC(C)Nc1cc(-c2c[nH]c(C(=O)N[C@H](CO)c3cccc(Cl)c3)c2)c(Cl)cn1
active: AC50 [1] 1.48 µM | AC50 [2] 4.17 µM | AC50 [3] 3.32 µM | AC50 [4] 1.66 µM | IC50 [5] 14.8 µM

Nc1ncnc(Nc2ccc(OCc3ccccc3)c(Cl)c2)c1/C=N/OCCN1CCOCC1
active: AC50 [1] 23.5 µM | AC50 [2] 16.6 µM | AC50 [3] 16.6 µM | AC50 [4] 18.6 µM | IC50 [5] 14.8 µM

CO[C@@H](C)Cn1c(=O)n(C)c2cnc3ccc(-c4cncc(C(C)(C)O)c4)cc3c21
active: AC50 [1] 0.934 µM | AC50 [2] 1.86 µM | AC50 [3] 0.59 µM | AC50 [4] 1.05 µM | IC50 [5] 1.48 µM

CNC(=O)c1ccc(Nc2ncc(C(F)(F)F)c(NCc3nccnc3N(C)S(C)(=O)=O)n2)cc1
active: AC50 [1] 4.68 µM | AC50 [2] 5.25 µM | AC50 [3] 3.72 µM | AC50 [4] 4.68 µM | IC50 [5] 2.35 µM

O=S(=O)(Nc1ccc(-c2cccnc2)c2cccnc12)c1cccc(C(F)(F)F)c1
inactive: outcome [5]
active: AC50 [1] 11.8 µM | AC50 [2] 16.6 µM | AC50 [3] 14.8 µM | AC50 [4] 7.42 µM

CO[C@@H]1COCC[C@@H]1N[C@@H]1CC[C@@](C(=O)N2CCc3ncc(C(F)(F)F)cc3C2)(C(C)C)C1
inactive: outcome [1] | outcome [2] | outcome [3] | outcome [4] | outcome [5]

COC(=O)Nc1cc(Nc2cc(NC3CC3)c3ncc(C#N)n3n2)c(Cl)c(N2CCN(C)CC2)c1
active: AC50 [1] 5.25 µM | AC50 [2] 3.72 µM | AC50 [3] 2.63 µM | AC50 [4] 2.95 µM | IC50 [5] 23.5 µM

C[C@@H]1CC(=O)Nc2cccc(-c3cnn(C(C)(C)C)c3)c2N1
inactive: outcome [1] | outcome [2] | outcome [3] | outcome [4] | outcome [5]

CCN(C(=O)c1ccccc1OC)c1cc2c(cc1N1CCNC[C@H]1C)n(C)c(=O)n2C
inactive: outcome [1] | outcome [2] | outcome [3] | outcome [4] | outcome [5]

Cc1c[nH]c2nc(Nc3ccc(N4CCN(C)CC4)c(F)c3)nc(-c3cccc(CC#N)c3)c12
active: AC50 [1] 2.35 µM | AC50 [2] 4.17 µM | AC50 [3] 4.17 µM | AC50 [4] 3.72 µM | IC50 [5] 3.32 µM

Clc1cccc(-c2ccc(-c3nnc(CCCc4ccc5cccnc5n4)o3)cc2)c1
inactive: outcome [1] | outcome [2] | outcome [3] | outcome [4] | outcome [5]

CCC(=O)N1CCOc2c(cc(-c3cc(OC)cc(OC)c3)cc2C(=O)N[C@H]2CCCN(C)C2)C1
inactive: outcome [1] | outcome [2] | outcome [3] | outcome [4] | outcome [5]

COc1ccc(C(=O)N2CCN(c3ccc4c(c3)CCC(=O)N4)CC2)cc1OC
inactive: outcome [1] | outcome [2] | outcome [3] | outcome [4] | outcome [5]

CC(C)(C)C(=O)CN1C(=O)[C@H](NC(=O)Nc2cccc(C(=O)O)c2)CN(C2CCCCC2)c2ccccc21
inactive: outcome [1] | outcome [2] | outcome [3] | outcome [4] | outcome [5]

CN1CCN(c2ccc3nc(-c4cc(C(C)(C)C)c(OCCCC(=O)NCCCN=[N+]=[N-])c(C(C)(C)C)c4)[nH]c3c2)CC1
active: AC50 [1] 10.5 µM | AC50 [2] 13.2 µM | AC50 [3] 7.42 µM | AC50 [4] 11.8 µM | IC50 [5] 9.34 µM

Cc1cnc(Nc2ccc(F)cc2Cl)nc1-c1c[nH]c(C(=O)NC(CO)c2cccc(Cl)c2)c1 (stereo not given)
active: AC50 [1] 3.32 µM | AC50 [2] 5.9 µM | AC50 [3] 2.09 µM | AC50 [4] 2.63 µM | IC50 [5] 10.5 µM

CC(=O)c1cnc2ccc(-c3cc(Cl)c(O)c(Cl)c3)nc2c1NC1CCC(CN(C)C)CC1 (stereo not given)
active: AC50 [1] 0.191 µM | AC50 [2] 0.171 µM | AC50 [3] 0.121 µM | AC50 [4] 0.303 µM | IC50 [5] 0.191 µM

O=C(CCCc1ccc2cccnc2n1)NCc1cc(-c2ccc(F)c(C(F)(F)F)c2)no1
inactive: outcome [1] | outcome [2] | outcome [3] | outcome [4] | outcome [5]

[2H]c1nc(C)nc([2H])c1-c1cc(NC[C@@H](C)c2cccc3c(C(=O)NC)ccnc23)ncn1
inactive: outcome [1] | outcome [2] | outcome [3] | outcome [4] | outcome [5]

O=C(Nc1cnn2ccc(N3CCC[C@@H]3c3cc(F)ccc3F)nc12)N1CC[C@H](O)C1
inactive: outcome [1] | outcome [2] | outcome [3] | outcome [4] | outcome [5]

C1=C/COCc2cc(ccc2OCCN2CCCC2)Nc2nccc(n2)-c2cccc(c2)COC/1
active: AC50 [1] 2.95 µM | AC50 [2] 2.95 µM | AC50 [3] 2.09 µM | AC50 [4] 4.17 µM | IC50 [5] 2.95 µM

CNCCn1c(=O)c2cc(OC)c(OC)cc2c2cnc3cc4c(cc3c21)OCO4
active: AC50 [1] 0.0215 µM | AC50 [2] 1.71 µM | AC50 [3] 1.52 µM | AC50 [4] 0.481 µM
inactive: outcome [5]

NC[C@@](O)(c1ccc(Cl)cc1)c1ccc(-c2cn[nH]c2)cc1
active: AC50 [2] 18.6 µM | AC50 [3] 13.2 µM | AC50 [4] 26.3 µM | IC50 [5] 23.5 µM
inactive: outcome [1]

Cc1ccc(NC(=O)Nc2nnc(Sc3ncnc4cc(OCCCN5CCOCC5)ccc34)s2)cc1
inactive: outcome [5]
active: AC50 [1] 2.95 µM | AC50 [2] 2.63 µM | AC50 [3] 1.86 µM | AC50 [4] 2.35 µM
